Source: PubChem BioAssay (National Center for Advancing Translational Sciences (NCATS))
HCMV inh = inhibitors of human cytomegalovirus. AID 1259415. activity change, negative = inhibition, % at 57.5 µM. 4.5% of 410,000 active. HFF cells, HCMV-luciferase reporter, 72 h; active compounds read low; in the data active = activity change below about -60%; inconclusive = no clear call, values can overlap the other calls; inactive = above about -39%; also: % is scaled to controls: 0 for no effect and ±100 for the full control effect
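Human foreskin fibroblasts infected with luciferase-reporter HCMV at MOI 1 PFU/cell, compounds at two doses. Luciferase measured 72 h post infection; normalized to buffer-only basal and Salinomycin (10uM) controls.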
SARS PLpro yeast = blocks SARS-CoV papain-like protease in a yeast assay; S. cerevisiae expressing SARS-CoV PLpro, growth rescue; Potency, µM (titrated, usually from 32.9 µM), for the others: at the highest dose activity, positive = growth rescue, usual class: activators; 0.19% of 330,000 active; AID 485353; calls by dose curve; also: potency is read from the fitted curve at half-maximal effect; 0% is about no effect; nearly all actives have a fitted effect of over 55% in size
Pf growth 48h = P. falciparum growth inhibition at 48 hours (one generation); P. falciparum luciferase growth in erythrocytes, 48 h; Potency, µM (titrated, usually from 28.7 µM), for inactives: top-dose activity change, negative = inhibition, hits mostly inhibitors; 5.9% of 310,000 active; AID 504832; also: potency is read from the fitted curve at half-maximal effect; % is scaled to controls: 0 for no effect and ±100 for the full control effect
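First compound was added to culture medium, then infected red cells at 0.1% parasitemia and 2% hematocrit (final). After incubation at 37 C under 5% CO2, luciferase detection reagent was dispensed and light output recorded.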
Pf growth 96h = P. falciparum growth inhibition at 96 hour, primary screen for plastid delayed-death inhibitors; P. falciparum luciferase reporter growth, 96 h; Potency, µM (top dose mostly 28.7 µM), for inactives: at the highest dose activity change, negative = inhibition, usual class: inhibitors; 6.9% of 320,000 active; AID 504834; also: potency is read from the fitted curve at half-maximal effect; % is scaled to controls: 0 for no effect and ±100 for the full control effect
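Two-generation exposure (96 h) targets delayed-death phenotype. Reporter parasites carrying integrated firefly luciferase, in red cells at 2% hematocrit and 0.05% parasitemia final, kept at 37 C, 5% CO2; luminescence loss indicates inhibition.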
HCV inh = HCV inhibition; Huh7.5.1 HCVcc-Cre infection, luciferase reporter, 44 h; Potency, µM (doses to about 41.8 µM), for the others: top-dose activity change, negative = inhibition, hits mostly inhibitors; 3.4% of 340,000 active; AID 651820; also: potency is read from the fitted curve at half-maximal effect; % is scaled to controls: 0 for no effect and ±100 for the full control effect
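Compounds are dispensed onto cells plated 4 h earlier at 1,000 per well, with HCVcc-Cre virus (about 0.5 moi) added next. Following 44 h of culture, luminescent signal is measured for 15 sec after 15 min with substrate at room temperature.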
Sm TGR inh = blocks Schistosoma mansoni thioredoxin glutathione reductase | Q962Y6 | purified TGR, DTNB reduction, TNB absorbance 405 nm | Potency, µM (doses to about 114 µM), for the others: at the top dose activity change, negative = inhibition, hits mostly inhibitors | 3% of 360,000 active | AID 485364; also: potency is read from the fitted curve at half-maximal effect; % is scaled to controls: 0 for no effect and ±100 for the full control effect; nearly all actives have a fitted effect of over 60% in size
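First, TGR (20 nM dispensed) and NADPH were mixed with compound. Second, a 15 min room-temperature incubation followed. Third, further NADPH and then DTNB were added to start the reaction. Finally, TNB absorbance was monitored kinetically.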
Numbers without * were called inactive; [ ] = another dose, or the depositor's remark. Only some compounds are listed: those with a hit (about 15% of all), similar ones and a draw of the others. Unless noted, calls follow the shape of the dose curve; as a rule, active = well fitted curve in the direction sought with a large enough effect; inconclusive = small, poorly fitted or top-dose-only effect, or another doubt; inactive = no such curve, though single readings can be large; an effect the other way counts as inactive or inconclusive.

For Cc1nc(N2CCC(C)CC2)c2c(C)c(C(=O)Nc3ccc(C(F)(F)F)cc3)sc2n1 the results were HCMV inh -12, SARS PLpro yeast 0%, Pf growth 48h 0.21µM*, Pf growth 96h inconclusive, HCV inh 11µM* and Sm TGR inh 3%.
For Cc1cc(C)n(-c2cc(N3CCN(S(=O)(=O)c4ccc(Cl)cc4)CC3)ccc2[N+](=O)[O-])n1 the results were HCMV inh inconclusive, SARS PLpro yeast 10%, Pf growth 48h 7.4µM*, Pf growth 96h 8%, HCV inh inconclusive and Sm TGR inh 1%.
COc1cc(CCC(C)=O)ccc1OC(=O)c1c(F)cccc1Cl was read as HCMV inh 12, SARS PLpro yeast -2%, Pf growth 48h 485%, Pf growth 96h 445%, HCV inh 11µM* and Sm TGR inh 14%.
For CN1CCc2ccc(NC(=O)c3ccc(C(F)(F)F)cc3)cc2C1 the results were HCMV inh inconclusive, SARS PLpro yeast 3%, Pf growth 48h inconclusive, Pf growth 96h -35%, HCV inh inconclusive and Sm TGR inh -20%.
For Cc1c(NC(=O)COc2ncnc3ccccc23)c(=O)n(-c2ccccc2)n1C the results were HCMV inh -26, SARS PLpro yeast 2%, Pf growth 48h -13%, Pf growth 96h inconclusive, HCV inh -3% and Sm TGR inh 35µM*.
Screening O=C(O)CCCN1C(=O)C2C3C=CC(C2C1=O)C1C(=O)N(CCCC(=O)O)C(=O)C31 (centres undefined) returned HCMV inh -4, SARS PLpro yeast 2%, Pf growth 48h 7%, Pf growth 96h 20%, HCV inh 9% and Sm TGR inh -1%.
Screening Cc1c(N(C(=O)CNC(=O)c2ccccc2)C2(C(=O)NC3CCCC3)CCCCC2)c(=O)n(-c2ccccc2)n1C returned HCMV inh -1, SARS PLpro yeast 9%, Pf growth 48h 3.7µM*, Pf growth 96h inconclusive, HCV inh 13% and Sm TGR inh 1%.
CN(C)Cc1ccccc1-c1cccc2nccn12 was read as HCMV inh -10.
For COc1cccc(NC(=O)CN(C)C(=O)c2oc3c(ccc4ccccc43)c2C)c1 the results were HCMV inh -8, SARS PLpro yeast -4%, Pf growth 48h 0.26µM*, Pf growth 96h 0.23µM*, HCV inh 0% and Sm TGR inh -4%.
Screening COCc1cc(C)nc(SCc2ccc(Cl)cc2)c1C#N returned HCMV inh inconclusive, SARS PLpro yeast -7%, Pf growth 48h inconclusive, Pf growth 96h 2%, HCV inh -16% and Sm TGR inh -5%.
For CCOc1ccc(OCC)c(NC(=O)c2cc(S(=O)(=O)N3CCc4ccccc43)cn2C)c1 the results were HCMV inh -20 and Sm TGR inh -2%.
CN1C(=O)c2ccccc2NC(=O)C1Cc1ccccc1 (centres undefined) was read as HCMV inh 19, SARS PLpro yeast 0%, Pf growth 48h 7%, Pf growth 96h 12µM*, HCV inh 7% and Sm TGR inh 2%.
For O=C(COC(=O)C1CCC1)NCCc1ccc(Cl)cc1Cl the results were HCMV inh -13, SARS PLpro yeast 3%, Pf growth 48h -9%, Pf growth 96h inconclusive, HCV inh 11% and Sm TGR inh 0%.
`CCCCCn1c(=O)[nH]c2c(c1=O)CCC2` gave HCMV inh -30, SARS PLpro yeast -4%, Pf growth 48h 2%, HCV inh 15% and Sm TGR inh -12%.
For CCc1ccccc1NC1=CC(=O)CC(C)(C)C1 the results were HCMV inh -27, SARS PLpro yeast 1%, Pf growth 48h 39%, Pf growth 96h 1%, HCV inh 10% and Sm TGR inh -1%.
